Results reported in PubChem BioAssay (Tox21).
Unmarked numbers belong to inactive results. Results filed as inconclusive are left out. Where a call stands in place of a potency, no number is given. Active and inactive are the calls of the source. Unless noted, calls come from the whole dose curve; as a rule, active = well fitted curve in the direction sought with a large enough effect in the repeat runs; inconclusive = weak or mixed curves; inactive = no such curve, though single readings can be large; an effect the other way counts as inactive or inconclusive.

Assays:
[1] = qHTS assay to identify small molecule antagonists of the estrogen related receptor (ERR) signaling pathway from Tox21 library - cell viability counter screen (AID 1224834); note: nearly all actives have a fitted effect of over 30% in size
Outline: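 Multiplexed viability counter screen in ERR cells: 17.5 h compound exposure at 37 C, CellTiter-Fluor added, 30 min at 37 C/5% CO2, fluorescence read.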

[2] = molecular target: Luciferin 4-monooxygenase (Photinus pyralis) (UniProt P08659); assay: qHTS assay to identify small molecule inhibitors of firefly luciferase (AID 1224835); note: nearly all actives have a fitted effect of over 25% in size
Sequence of Luciferin 4-monooxygenase (Photinus pyralis) (P08659 whole entry, looked up): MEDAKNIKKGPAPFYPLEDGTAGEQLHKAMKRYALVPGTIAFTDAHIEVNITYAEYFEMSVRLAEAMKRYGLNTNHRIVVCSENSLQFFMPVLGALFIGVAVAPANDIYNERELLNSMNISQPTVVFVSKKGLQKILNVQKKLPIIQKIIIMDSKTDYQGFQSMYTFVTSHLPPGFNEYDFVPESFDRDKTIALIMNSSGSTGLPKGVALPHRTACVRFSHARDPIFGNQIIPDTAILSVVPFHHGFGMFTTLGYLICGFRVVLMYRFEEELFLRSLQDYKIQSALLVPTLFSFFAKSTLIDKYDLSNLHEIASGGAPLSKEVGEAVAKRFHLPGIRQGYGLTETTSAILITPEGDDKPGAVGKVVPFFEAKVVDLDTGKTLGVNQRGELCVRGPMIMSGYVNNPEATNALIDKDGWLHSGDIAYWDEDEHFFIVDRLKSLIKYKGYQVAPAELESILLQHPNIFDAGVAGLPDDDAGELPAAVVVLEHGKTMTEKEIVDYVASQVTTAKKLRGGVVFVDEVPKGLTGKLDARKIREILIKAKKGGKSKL
Outline: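 Biochemical qHTS: compounds run as interplate titrations against purified firefly enzyme, with D-luciferin and ATP each at its KM concentration. Light output recorded by CCD imaging.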

[3] = qHTS assay to identify small molecule agonists of the constitutive androstane receptor (CAR) signaling pathway - cell viability counter screen (AID 1224836); note: nearly all actives have a fitted effect of over 45% in size
Outline: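 Double-stable HepG2 hepatoma cells (hCAR plus CYP2B6-2.2kb) are treated for 23 h at 37 C with test compounds in 15-point concentration series. PK11195 at 0.75 uM final is co-added. Cell viability is quantified by CellTiter-Fluor.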

[4] = qHTS assay to identify small molecule antagonists of the constitutive androstane receptor (CAR) signaling pathway - cell viability counter screen (AID 1224837); note: nearly all actives have a fitted effect of over 45% in size
Outline: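 Read-out: CellTiter-Fluor fluorescence after 23 hr at 37 C/5% CO2. Cells: HepG2 double-stable for hCAR and CYP2B6-2.2kb. Compounds tested at 15 concentrations in the presence of CITCO, final concentration 50 nM.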

[5] = molecular target: Nuclear receptor subfamily 1 group I member 3 (Homo sapiens) (UniProt Q14994); assay: qHTS assay to identify small molecule antagonists of the constitutive androstane receptor (CAR) signaling pathway (AID 1224838);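 note: HepG2 cells stably expressing hCAR with CYP2B6 luciferase reporter stimulated by CITCO; nearly all actives have a fitted effect of over 40% in size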
Sequence of Nuclear receptor subfamily 1 group I member 3 (Homo sapiens) (Q14994 whole entry, looked up): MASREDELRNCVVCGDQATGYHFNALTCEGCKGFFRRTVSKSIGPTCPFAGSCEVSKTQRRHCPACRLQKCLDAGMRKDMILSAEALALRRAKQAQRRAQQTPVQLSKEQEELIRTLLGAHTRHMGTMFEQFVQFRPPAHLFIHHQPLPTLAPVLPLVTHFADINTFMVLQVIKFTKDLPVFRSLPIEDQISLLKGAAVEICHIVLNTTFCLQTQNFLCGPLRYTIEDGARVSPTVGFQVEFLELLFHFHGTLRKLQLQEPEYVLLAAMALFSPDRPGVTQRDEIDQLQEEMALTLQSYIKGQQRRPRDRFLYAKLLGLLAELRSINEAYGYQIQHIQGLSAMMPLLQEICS
Outline: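 Read-out: ONE-Glo luciferase luminescence after 30 min at room temperature. HepG2-CYP2B6-hCAR double-stable cells, compounds in 15-point titration plus 50 nM CITCO final, 24 h at 37 C/5% CO2.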

[6] = molecular target: Nuclear receptor subfamily 1 group I member 3 (Homo sapiens) (UniProt Q14994); assay: qHTS assay to identify small molecule agonists of the constitutive androstane receptor (CAR) signaling pathway (AID 1224839); note: nearly all actives have a fitted effect of over 15% in size; note: potency is the fitted concentration of half-maximal effect;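 for activation: HepG2 cells stably carrying human CAR and a CYP2B6 luciferase reporter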
Outline: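 Readout: firefly luciferase luminescence via ONE-Glo. System: HepG2 double-stable for hCAR and CYP2B6-2.2kb. Conditions: 15-point compound titration, PK11195 at 0.75 uM final, 24 h incubation.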

[7] = qHTS assay to identify small molecule antagonists of the estrogen related receptor signaling pathway with the pleiotropic PPARgamma coactivator (PGC) from Tox21 10K library - cell viability counter screen (AID 1224840; active = well fitted cell-killing curve with a large enough effect in the repeat runs, not every such curve was filed as active; note: nearly all actives have a fitted effect of over 40% in size)
Outline: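 Fluorescence read-out of CellTiter-Fluor viability reagent, added after cells had been exposed to compound in DMSO for 17.5 h at 37 C; 30 min development at 37 C/5% CO2. Cells: PGC/ERR line, 2,000/well.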

[8] = molecular target: Thyrotropin receptor (Homo sapiens) (UniProt P16473); assay: qHTS assay to identify small molecule agonists of the thyroid stimulating hormone receptor (TSHR) signaling pathway (AID 1224843; calls by dose curve; note: nearly all actives have a fitted effect of over 45% in size)
Sequence of Thyrotropin receptor (Homo sapiens) (P16473 whole entry, looked up): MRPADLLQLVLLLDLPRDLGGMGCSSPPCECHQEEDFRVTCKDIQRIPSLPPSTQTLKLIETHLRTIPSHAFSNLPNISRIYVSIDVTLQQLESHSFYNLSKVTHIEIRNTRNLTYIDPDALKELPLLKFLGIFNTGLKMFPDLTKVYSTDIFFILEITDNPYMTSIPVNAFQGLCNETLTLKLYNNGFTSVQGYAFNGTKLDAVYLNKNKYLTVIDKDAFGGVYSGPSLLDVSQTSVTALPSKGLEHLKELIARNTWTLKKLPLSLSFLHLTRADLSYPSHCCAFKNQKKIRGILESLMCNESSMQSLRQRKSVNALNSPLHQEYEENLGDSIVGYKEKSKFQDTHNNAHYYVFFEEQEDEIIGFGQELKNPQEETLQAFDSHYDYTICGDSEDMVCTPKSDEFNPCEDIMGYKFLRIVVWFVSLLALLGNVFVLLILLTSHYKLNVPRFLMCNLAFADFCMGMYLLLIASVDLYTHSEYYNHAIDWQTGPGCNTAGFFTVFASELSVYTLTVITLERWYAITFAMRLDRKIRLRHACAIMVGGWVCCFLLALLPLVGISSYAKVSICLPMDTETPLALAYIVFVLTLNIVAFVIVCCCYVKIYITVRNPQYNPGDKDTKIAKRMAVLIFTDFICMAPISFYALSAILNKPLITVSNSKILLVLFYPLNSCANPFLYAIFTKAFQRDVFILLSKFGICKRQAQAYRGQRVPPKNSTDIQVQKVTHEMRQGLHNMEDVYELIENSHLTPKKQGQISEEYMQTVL
Outline: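 Agonist-mode screen: TSHR HEK293 cells received test chemicals for half an hour at room temperature, then HTRF cAMP detection reagents for one hour prior to fluorescence measurement. Each chemical ran as a 15-concentration series, triplicated.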

[9] = qHTS assay to identify small molecule agonists of the hypoxia (HIF-1) signaling pathway - cell viability counter screen (AID 1224844; calls by dose curve; note: nearly all actives have a fitted effect of over 50% in size)
Outline: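 CellTiter-Glo luminescence read-out, 30 min RT, taken in the same wells as the beta-lactamase HRE reporter assay; HRE-bla ME-180 cells, 0.5% dialyzed FBS, 17 hr compound treatment at 37C, 5% CO2.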

[10] = qHTS assay to identify small molecule agonists of H2AX (AID 1224845; active = well fitted activation curve with a large enough effect in the signal ratio in the repeat runs, not every such curve was filed as active; the % refers to the signal ratio)
Outline: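 Wild-type CHO-K1 cells, plated overnight, exposed 3hr at 37C to 15 concentrations (0.76% DMSO final). Lysed, then HTRF anti-pH2AX (S139) cryptate and anti-H2AX-d2 antibodies, 24 hr room temperature; 665/620 nm emission read.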

[11] = qHTS assay to identify small molecule agonists of H2AX - cell viability counter screen (AID 1224847; calls by dose curve; note: top concentration of the series differs between compounds; nearly all actives have a fitted effect of over 30% in size)
Outline: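 For this counter screen, overnight-attached CHO-K1 cells received test compounds (15 concentrations, 0.76% DMSO final); 3 hr later at 37C, CellTiter-Glo reagent was added and luminescence recorded after 30 min at room temperature.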

[12] = qHTS RealTime-Glo MT Cell Viability Assay in HepG2 cells - 24 hour (AID 1224867); note: nearly all actives have a fitted effect of over 50% in size
Outline: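 Compound treatment began 5 h after plating HepG2 cells (600/well) with NanoLuc luciferase and prosubstrate. Plates stayed at 37 C for 40 h; luminescence was captured at six time points, 0 h through 40 h.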

[13] = qHTS RealTime-Glo MT Cell Viability Assay in HEK293 cells - 32 hour (AID 1224868); note: top concentration of the series differs between compounds; nearly all actives have a fitted effect of over 50% in size
Outline: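 Quantitative high-throughput screen of the Tox21 10K library in HEK293: cells and RealTime-Glo reagents plated together, compound added at 5 h, luminescence monitored through 40 h at 37 C.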

[14] = A CellTox Green Cytotoxicity Assay to monitor cytotoxicity in HEK293 cells - 0 hour (AID 1224869); note: nearly all actives have a fitted effect of over 50% in size
Outline: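 Read-out: fluorescence of a cell-impermeant cyanine dye staining DNA of dead cells, proportional to cytotoxicity. HEK293, 600 cells/well with reagent, compound (23 nL DMSO) added after 5 h; reads at 0, 8, 16, 24, 32, 40 h.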

[15] = qHTS RealTime-Glo MT Cell Viability Assay in HepG2 cells - 40 hour (AID 1224870); note: nearly all actives have a fitted effect of over 50% in size
Outline: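 HepG2 cells (600/well) mixed with RealTime-Glo MT reagent, settled 5 h at 37 C/5% CO2 before compound addition. Nonlytic NanoLuc luminescence from viable-cell prosubstrate reduction read repeatedly during 40 h treatment at 37 C.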

[16] = qHTS assay to identify small molecule antagonists of the estrogen related receptor signaling pathway with the pleiotropic PPARgamma coactivator (PGC) from Tox21 10K library (AID 1224841; call rule not given here)
Outline: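 Luminescence read-out (One-Glo luciferase reagent, 30 min at room temperature) from PGC/ERR cells exposed to DMSO-dissolved test compounds for 18 h at 37 C; cells, 2,000 per well, had been preincubated 6 h before compound transfer.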

[17] = qHTS assay to identify small molecule agonists of the estrogen related receptor signaling pathway with the pleiotropic PPARgamma coactivator (PGC) from Tox21 10K library (AID 1224842); note: nearly all actives have a fitted effect of over 15% in size
Outline: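 PGC/ERR reporter cell line, 2,000 cells per well, incubated 6 h at 37 C before 23 nL compound in DMSO was added. After 18 h at 37 C, One-Glo luminescence read following 30 min at room temperature.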

[18] = qHTS assay to identify small molecule agonists of the hypoxia (HIF-1) signaling pathway (AID 1224846; active = well fitted activation curve with a large enough effect in the signal ratio in the repeat runs, not every such curve was filed as active; the % refers to the signal ratio)
Outline: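 Beta-lactamase FRET read-out (CCF4-AM substrate) from ME-180 cells carrying an HRE-driven bla reporter, after 17 hrs compound exposure at 37C/5% CO2. Cells were seeded at 2,000 per well in 0.5% dialyzed FBS medium and preincubated 5 hrs.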

[19] = qHTS assay to identify small molecule antagonists of the estrogen related receptor (ERR) signaling pathway from Tox21 library (AID 1224848); note: nearly all actives have a fitted effect of over 50% in size
Outline: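 Quantitative high-throughput format: ERR reporter cells (2,000/well) pre-incubated 6 h, treated 18 h at 37 C with compounds in DMSO alongside positive and negative controls, then read by ONE-Glo luminescence.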

[20] = qHTS assay to identify small molecule agonists of the estrogen related receptor (ERR) signaling pathway from Tox21 library (AID 1224849; calls by dose curve; note: nearly all actives have a fitted effect of over 15% in size); settings: ERR reporter cell line, ONE-Glo luciferase, 18 h; at 42.5 µM (top of the series)
Outline: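 Luminescence readout (ONE-Glo, 30 min RT) after 18 h compound exposure at 37 C of NTP-supplied ERR reporter cells; cells were plated 6 h before compound addition by pin tool.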

Row | Compound | Potency [1] | Potency [2] | Potency [3] | Potency [4] | Potency [5] | Potency [6] | Potency [7] | Potency [8] | Potency [9] | Potency [10] | Potency [11] | Potency [12] | Potency [13] | Potency [14] | Potency [15] | Potency [16] | Potency [17] | Potency [18] | Potency [19] | activity change, positive = activation [20]
1 | CC(=O)N[C@@H](CS)C(=O)O | inactive | inactive | inactive | inactive | inactive | inactive | inactive | inactive | inactive | inactive | inactive | inactive | inactive | inactive | inactive |  |  |  |  | 
2 | COc1ccc(Cc2cnc(N)nc2N)cc1OC | inactive | inactive | inactive | inactive | inactive | inactive | inactive | inactive |  | inactive |  |  | inactive | inactive | inactive | inactive | inactive | inactive | inactive | 4.01%
3 | Nc1nc2ccccc2[nH]1 | inactive | inactive | inactive | inactive | inactive | inactive | inactive | inactive | inactive | inactive | inactive | inactive |  | inactive | inactive |  |  |  |  | 
4 | CC(C)C(=O)c1c(C(C)C)nn2ccccc12 | inactive | inactive | inactive | inactive | inactive | 23.7 µM (active) | inactive |  | inactive | inactive | inactive |  |  | inactive | inactive | inactive | inactive |  | inactive | -9.6%
